# Results reported in PubChem BioAssay (EPA / NIEHS).
# Results filed as inconclusive are left out. Calls of active or inactive are those of the source. Rule for the calls, unless noted: active = hit-call score of the fitted dose curve at least 0.9, where 1 is the maximum; inactive = score below 0.9.
# Assays:
# [1] = CCTE_Shafer_MEA_acute_spike_number: CCTE's Neural Acute Assay for Total Number of Spikes, Shafer Lab (AID 2284008)
# Method in brief: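 Rat primary cortical neurons on 48-well MEA plates, DIV 13 or 15, at 37 C. 40 min baseline then 40 min with compound (0.03-40 uM); spikes detected at 8x rms noise, expressed as percent change from baseline.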
# [2] = CCTE_Shafer_MEA_acute_firing_rate_mean: CCTE's Neural Acute Assay for Mean Firing Rate, Shafer Lab (AID 2284009);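 note: analyzed for loss of signal so actives lower firing rate relative to DMSO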
# Method in brief: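 Percent change in well-mean firing rate was derived from extracellular spikes detected at 8x rms noise (300-5000 Hz band-pass) before and after a 40-min compound exposure. Cultures were primary rat cortical neurons, tested at 0.03-40 uM.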
# [3] = CCTE_Shafer_MEA_acute_burst_number: CCTE's Neural Acute Assay for Single-Electrode Bursts, Shafer Lab (AID 2284013)
# Method in brief: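 Spontaneous network activity of primary rat cortical neurons was recorded extracellularly on microelectrode arrays at 37 C, with 40-min periods before and during exposure to 0.03-40 uM compound on DIV 13 or 15.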
# [4] = CCTE_Shafer_MEA_acute_burst_duration_mean: CCTE's Neural Acute Assay for Mean Burst Duration, Shafer Lab (AID 2284014);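 note: hits are decreases in mean burst duration relative to DMSO controls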
# Method in brief: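 Read-out is the per-well percent change in mean burst duration (first to last spike within a single-electrode burst) between 40-min recordings before and after compound. Cultures were primary rat cortical neurons on MEAs, dosed at 0.03-40 uM on DIV 13 or 15.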
# [5] = CCTE_Shafer_MEA_acute_per_burst_spike_number_mean: CCTE's Neural Acute Assay for Average Number of Spikes Per Burst, Shafer Lab (AID 2284015);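 note: hits are decreases in mean spikes per burst versus baseline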
# Method in brief: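 We recorded spontaneous network firing of rat cortical neurons for 40 min before and 40 min during exposure to compound at 0.03-40 uM, at 37 C. Spikes were detected adaptively at 8x rms noise, and the change in average spikes per burst was fitted against DMSO.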
# [6] = CCTE_Shafer_MEA_acute_interburst_interval_mean: CCTE's Neural Acute Assay for Mean Interburst Interval, Shafer Lab (AID 2284016);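 note: percent change of mean interburst interval versus each well's own pre-dose baseline; curves fitted for decrease in interburst interval relative to DMSO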
# Method in brief: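 MEA recording of spontaneous network bursting in primary rat cortical cultures; mean interburst interval was compared before and after a 40-min compound exposure (0.03-40 uM) and expressed as percent change, relative to DMSO.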
# [7] = CCTE_Shafer_MEA_acute_burst_percentage_mean: CCTE's Neural Acute Assay for Percentage of Spikes in a Burst, Shafer Lab (AID 2284017);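 note: curve fitted for loss of signal so potency reflects decreased burst percentage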
# Method in brief: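 Compounds were tested at 0.03-40 uM on primary rat cortical neuron networks grown over microelectrodes, with at least three wells per compound. Spontaneous firing was recorded for 40 min before and 40 min after dosing, and the change in burst percentage was computed per well.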
# [8] = CCTE_Shafer_MEA_acute_burst_percentage_std: CCTE's Neural Acute Assay for Standard Deviation of Burst Percentage, Shafer Lab (AID 2284018);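 note: fitted in the negative direction so actives lower burst percentage SD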
# Method in brief: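 Value is percent change from baseline in the across-electrode SD of spikes-in-bursts percentage, wells with >/= 10 active electrodes. Acute 40-min exposure to 0.03-40 uM on DIV 13 or 15 rat cortical cultures, recorded at 37 C after 40-min baseline.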
# [9] = CCTE_Shafer_MEA_acute_per_network_burst_spike_number_mean: CCTE's Neural Acute Assay for Average Number of Spikes in a Network Burst, Shafer Lab (AID 2284019)
# Method in brief: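 Read-out is mean spike count per network burst, taken as percent change between a 40-min pre-exposure and a 40-min post-exposure recording per well. Rat primary cortical neurons on MEAs at 37 C, DIV 13 or 15; compounds at 0.03-40 uM.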
# [10] = CCTE_Shafer_MEA_acute_per_network_burst_spike_number_std: CCTE's Neural Acute Assay for Standard Deviation of Number of Spikes in a Network Burst, Shafer Lab (AID 2284020);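 note: fitted for decrease in spike-number SD versus DMSO so actives lower it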
# Method in brief: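 Spontaneous network activity of primary rat cortical neurons is recorded extracellularly before and after a 40-min compound exposure (0.03-40 uM) at 37 C. The endpoint is the well's percent change in burst spike-number SD.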
# [11] = CCTE_Shafer_MEA_acute_per_network_burst_electrodes_number_mean: CCTE's Neural Acute Assay for Mean Number of Electrodes in a Network Burst, Shafer Lab (AID 2284021);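 note: curves fitted for decreases only so hits reduce electrodes per burst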
# Method in brief: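 Rat primary cortical neurons on 48-well MEAs, DIV 13 or 15, were treated at 0.03-40 uM. Spikes were detected at 8x rms noise and recorded at 37 C. The mean electrodes per network burst in a 40 min exposure recording was expressed as percent change from a 40 min baseline.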
# [12] = CCTE_Shafer_MEA_acute_cross_correlation_area: CCTE's Neural Acute Assay for Area of Cross Correlation, Shafer Lab (AID 2284024);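 note: curves fitted for loss of cross-correlation area so actives lower synchrony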
# Method in brief: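 Rat primary cortical neurons on 48-well MEA, DIV 13 or 15; compounds 0.03-40 uM. Baseline and post-exposure 40 min recordings at 37 C; percent change in area under pooled inter-electrode cross-correlation near zero lag, relative to DMSO.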
# [13] = CCTE_Shafer_MEA_acute_synchrony_index: CCTE's Neural Acute Assay for Synchrony, Shafer Lab (AID 2284027);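 note: network synchrony index of spontaneous spiking in primary rat cortical neurons on MEAs; fitted for loss of signal so actives lower synchrony relative to DMSO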
# Method in brief: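 Primary rat cortical neurons on 48-well MEAs, dosed at 0.03–40 uM on DIV 13 or 15. Spikes are recorded for 40 min at 37C before and after exposure, and synchrony index (0–1) is expressed as percent change from baseline per well.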
# [14] = CCTE_Shafer_MEA_dev_per_burst_interspike_interval: CCTE's Neural Network Formation Assay for Burst Interspike Interval, Shafer Lab (AID 2284044);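 note: mean spike spacing inside bursts as AUC over recordings on days 5 7 9 12; potency for a decrease of within-burst interspike interval below DMSO level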
# Method in brief: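 Primary rat cortical neurons on 48-well MEA plates, exposed from day 0 through day 12, treatment renewed at DIV 5 and 9. Within-burst interspike interval recorded days 5, 7, 9, 12, well-averaged, summarised as AUC; negative fit versus DMSO.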
# [15] = CCTE_Shafer_MEA_acute_AB: CCTE's Alamar Blue Assay for Cytotoxicity in the Neural Acute Assay, Shafer Lab (AID 2284069; active = hit-call score of the fitted dose curve at least 0.9, where 1 is the maximum;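 note: active compounds lower the viability signal compared with DMSO wells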)
# Method in brief: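 Cytotoxicity endpoint for acute MEA exposures of primary rat cortical neurons on day 13 or 15. Resazurin reduction is read fluorescently at 544/590 nm, with DMSO as the negative-control baseline.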
# [16] = CCTE_Shafer_MEA_acute_LDH: CCTE's Lactate Dehydrogenase Assay for Cytotoxicity in the Neural Acute Assay, Shafer Lab (AID 2284086; active = hit-call score of the fitted dose curve at least 0.9, where 1 is the maximum;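 note: active means LDH release rises above DMSO vehicle level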)
# Method in brief: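 Medium from rat cortical neuron MEA cultures sampled right after the 40 min compound-exposure recording; released LDH measured by absorbance at 490 nm. Analyzed as signal gain relative to DMSO.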
# [17] = CCTE_Mundy_HCI_Cortical_Synap_Neur_Matur_NeuriteSpotCountPerNeuriteLength: CCTE's Synaptogenesis and Neurite Maturation Assay in rat cortical cells for Neurite Spot Count per Neurite Length, Mundy Lab (AID 2284210)
# Method in brief: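 Primary rat cortical neurons, compound exposure DIV 7–12, 288.33 h endpoint. Hoechst, anti-MAP2 and anti-synaptophysin labelling; neurite-associated puncta per neurite length scored by automated imaging relative to DMSO controls.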
# [18] = CCTE_Mundy_HCI_Cortical_Synap_Neur_Matur_BPCount: CCTE's Synaptogenesis and Neurite Maturation Assay in rat cortical cells for Branch Point Count, Mundy Lab (AID 2284211)
# Method in brief: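 Rat primary cortical cultures, AraC added DIV 5; chemicals dosed DIV 7 through DIV 12. Fixed cells stained for MAP2, synaptophysin and Hoechst; neurite branch points counted by automated high-content imaging, fitted relative to DMSO.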
# [19] = CCTE_Mundy_HCI_Cortical_NOG_NeuriteCount: CCTE's Neurite Outgrowth Assay in rat cortical cells for Neurite Count, Mundy Lab (AID 2284212);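 note: cells fixed about two days after chemical exposure began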
# Method in brief: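 Neurite number per cell from high-content imaging of betaIII-tubulin immunostaining, with Hoechst nuclear counterstain.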
# [20] = CCTE_Mundy_HCI_Cortical_NOG_NeuriteLength: CCTE's Neurite Outgrowth Assay in rat cortical cells for Neurite Length, Mundy Lab (AID 2284213)
# Method in brief: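 Neurite length was read by high-content imaging of βIII-tubulin-labelled neurites in rat primary cortical cultures. Activity was fitted relative to DMSO.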
# [21] = CCTE_Mundy_HCI_Cortical_Synap_Neur_Matur_NeuriteLength: CCTE's Synaptogenesis and Neurite Maturation Assay in rat cortical cells for Neurite Length, Mundy Lab (AID 2284214)
# Method in brief: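 Rat primary cortical cultures, AraC added DIV 5, dosed DIV 7 through DIV 12 […]. Fixed, MAP2/synaptophysin immunostained with Hoechst; neurite length by high-content imaging, fitted in positive direction versus DMSO.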
# [22] = CCTE_Mundy_HCI_Cortical_Synap_Neur_Matur_SynapseCount: CCTE's Synaptogenesis and Neurite Maturation Assay in rat cortical cells for Synapse Count, Mundy Lab (AID 2284218)
# Method in brief: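 Rat primary cortical cultures, AraC at DIV 5, chemical dosing DIV 7 to DIV 12 (288.33 h). Fixed cells stained for MAP2, synaptophysin and Hoechst; synapses per neuron counted by high-content imaging, loss of signal versus DMSO.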
# [23] = CCTE_Mundy_HCI_Cortical_Synap_Neur_Matur_NeuriteCount: CCTE's Synaptogenesis and Neurite Maturation Assay in rat cortical cells for Neurite Count, Mundy Lab (AID 2284222);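 note: exposure from day 7 to day 12 in vitro with readout at day 12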
# Method in brief: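 In this multiplexed morphology readout, rat primary cortical neurons are fixed at DIV 12 following dosing at DIV 7 and stained for MAP2, synaptophysin and nuclei. High-content image analysis yields neurite count.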
# [24] = CCTE_Mundy_HCI_Cortical_Synap_Neur_Matur_CellBodySpotCount: CCTE's Synaptogenesis and Neurite Maturation Assay in rat cortical cells for Cell Body Spot Count, Mundy Lab (AID 2284223)
# Method in brief: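 Primary rat cortical cultures, AraC added at DIV 5; dosed DIV 7 through DIV 12 […]. Fixed, stained for MAP2 and synaptophysin with Hoechst; cell body-associated synaptophysin puncta per neuron counted by high-content imaging, loss vs DMSO.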
# [25] = CCTE_Mundy_HCI_Cortical_NOG_NeuronCount: CCTE's Neurite Outgrowth Assay in rat cortical cells for Neuron Count, Mundy Lab (AID 2284236; active = hit-call score of the fitted dose curve at least 0.9, where 1 is the maximum;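 note: neurons counted by imaging betaIII-tubulin and Hoechst stained cortical cells; cells exposed to compound for about 48 hours before fixation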)
# Method in brief: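 Read-out: neuron number by high-content imaging of betaIII-tubulin (Alexa Fluor-488) and Hoechst-labelled rat primary cortical cells.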
# [26] = CCTE_Mundy_HCI_Cortical_NOG_BPCount: CCTE's Neurite Outgrowth Assay in rat cortical cells for Branch Point Count, Mundy Lab (AID 2284237)
# Method in brief: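 Measured 50.33 h after dosing, this morphology endpoint uses rat primary cortical cultures labelled for betaIII-tubulin. Branch points are quantified by high-content imaging, with DMSO as negative control and baseline.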
# [27] = CCTE_Mundy_HCI_hNP1_Casp3_7: CCTE's Caspase-Glo 3/7 Assay in human neuroprogenitor cells for Apoptosis, Mundy Lab (AID 2284240)
# Method in brief: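 Apoptosis is scored by activated caspase-3/7 luminescence in WA09-derived neural progenitor cells, measured 26.5 h after chemical dosing. Values represent gain of signal relative to DMSO vehicle.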
# [28] = CCTE_Mundy_HCI_hNP1_CellTiter: CCTE's Cell Titer-Glo 2 Assay in human neuroprogenitor cells for Viability, Mundy Lab (AID 2284241; active = hit-call score of the fitted dose curve at least 0.9, where 1 is the maximum;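 note: a hit is a drop in ATP luminescence versus DMSO meaning reduced viability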)
# Method in brief: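 Human neural progenitor cells (hNP1, WA09-derived) were plated on poly-L-ornithine/laminin and grown 40 to 44 hours at 37 °C, 5% CO2 before chemical addition. Twenty-four hours later, ATP was measured by CellTiter-Glo luminescence; loss of signal versus DMSO indicates reduced viability.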
# [29] = CCTE_Mundy_HCI_iCellGluta_NOG_NeuriteCount: CCTE's Neurite Outgrowth Assay in iCellGluta cells for Neurite Count, Mundy Lab (AID 2284342; active = hit-call score of the fitted dose curve at least 0.9, where 1 is the maximum;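 note: chemical exposure about 48 hours starting 2 hours after plating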)
structure (smiles),measurement,setting,value
CC1(C)[C@H](C=C(Cl)Cl)[C@@H]1C(=O)O[C@@H](C#N)c1cccc(Oc2ccccc2)c1,outcome,[1],inactive
same,outcome,[2],inactive
same,outcome,[3],inactive
same,outcome,[4],inactive
same,AC50,[5],2610 nM (active)
same,AC50,[6],1120 nM (active)
same,AC50,[7],2240 nM (active)
same,outcome,[8],inactive
same,outcome,[9],inactive
same,AC50,[10],682 nM (active)
same,AC50,[11],1230 nM (active)
same,AC50,[12],170 nM (active)
same,AC50,[13],1390 nM (active)
same,AC50,[14],4060 nM (active)
same,outcome,[15],inactive
same,outcome,[16],inactive
same,outcome,[17],inactive
same,outcome,[18],inactive
same,outcome,[19],inactive
same,outcome,[20],inactive
same,outcome,[21],inactive
same,outcome,[22],inactive
same,outcome,[23],inactive
same,outcome,[24],inactive
same,outcome,[25],inactive
same,outcome,[26],inactive
same,outcome,[27],inactive
same,AC50,[28],26000 nM (active)
same,outcome,[29],inactive
